Reference: PubChem BioAssay (NCATS)
Results filed as inconclusive are left out. Calls of active or inactive are those of the source. Calls come from the whole dose curve; as a rule, active = well fitted cell-killing curve with a large enough effect; inconclusive = small, poorly fitted or top-dose-only effect; inactive = no such curve, though single readings can be large or run the other way.

Assay: qHTS of pediatric cancer cell lines to identify multiple opportunities for drug repurposing: Confirmatory screen for BT-37 cells (AID 1347117);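 note: viability measured after 48 h of compound exposure; nearly all actives have a fitted effect of over 55% in size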;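 for activity change, negative = cytotoxic: plate controls were DMSO for no effect and bortezomib for full effect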
Conditions: BT-37 pediatric cancer cells, viability; series mostly up to 45.9 µM; activity change, negative = cytotoxic: at the top concentration
In short: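 Viability after 48 h compound treatment at 37C, 500-1,000 cells/well, read as ATP luminescence with CellTiter-Glo. Primary screens used 11-point (MIPE, 0.78 nM-46 µM) or 8-point (NPC, 0.59 nM-46 µM) final concentrations; follow-up screens used 11-point dilutions.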
Potency is the fitted concentration of half-maximal effect.

| Compound | activity change, negative = cytotoxic | Potency |
| --- | --- | --- |
| COc1ccc(-c2oc3cc(OC)ccc3c2C(=O)c2ccc(C#N)cc2)cc1 | -2.5% (inactive) | – |
| Cc1oncc1C(=O)Nc1ccc(C(F)(F)F)cc1 | -18.3% (inactive) | – |
| OC[C@H](Cc1ccccc1)Nc1nc(Oc2ccc3c(c2)CCC3)nc2c1ncn2Cc1ccc(-c2ccccc2)cc1 | -9.01% (inactive) | – |
| CN1CCN(CCCN2c3ccccc3Sc3ccc(C(F)(F)F)cc32)CC1 | – | 23.3 µM (active) |
| COc1ccc(-c2ccc3c(N4CCOC[C@H]4C)nc(N4CCOC[C@H]4C)nc3n2)cc1CO | – | 0.233 µM (active) |
| CCN(CC)CCCC(C)Nc1ccnc2cc(Cl)ccc12 (configuration not stated) | -19% (inactive) | – |
| CS(=O)(=O)c1ccc(C(=O)Nc2ccc(Cl)c(-c3ccccn3)c2)c(Cl)c1 | -1.38% (inactive) | – |
| Cc1c(CN2CCN(C(=O)C(C)C)CC2)sc2c(N3CCOCC3)nc(-c3cnc(N)nc3)nc12 | – | 0.737 µM (active) |
| Cc1cn[nH]c1 | -8.49% (inactive) | – |
| Cc1c(C)c2c(c(C)c1O)CCC(C)(COc1ccc(CC3SC(=O)NC3=O)cc1)O2 (configuration not stated) | -14% (inactive) | – |
| NCCCC(N)(C(=O)O)C(F)F (configuration not stated) | -1.17% (inactive) | – |
| COCC(=O)NCC=Cc1ccc2ncnc(Nc3ccc(Oc4ccc(C)nc4)c(C)c3)c2c1 | – | 24 µM (active) |
| NC(=O)c1ccc(I)c([N+](=O)[O-])c1 | -18.9% [at 95.5 µM] (inactive) | – |
| CCOc1cc(N2CCC(O)CC2)ccc1Nc1ncc2c(n1)N(C)c1ccccc1C(=O)N2C | – | 7.37 µM (active) |
| Oc1cccc(-c2nc(N3CCOCC3)c3oc4ncccc4c3n2)c1 | – | 0.851 µM (active) |
| CC(C=CC1=C(C)CCCC1(C)C)=CC=CC(C)=CC(=O)O | 4.09% (inactive) | – |
| C#Cc1cccc(Nc2ncnc3cc(OCCOC)c(OCCOC)cc23)c1 | – | 5.85 µM (active) |
| COc1cccc2cc(-c3nc(C4CCC(C(=O)O)CC4)n4ncnc(N)c34)[nH]c12 (configuration not stated) | -71.7% (inactive) | – |

Assay: qHTS of pediatric cancer cell lines to identify multiple opportunities for drug repurposing: Confirmatory screen for TC32 cells (AID 1347118);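 note: cells exposed to compound for 48 h before the read; nearly all actives have a fitted effect of over 65% in size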; for activity change, negative = cytotoxicity: % is set by controls: 0 for no effect and ±100 for the full control effect
Conditions: TC32 Ewing sarcoma cells viability qHTS; series mostly up to 45.9 µM; activity change, negative = cytotoxicity: at the top concentration
In short: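 TC32 cells, 500-1,000/well in growth medium, compound-treated 48 h at 37 °C; viability from CellTiter-Glo luminescence. Primary screen: MIPE 11-point (0.78 nM–46 µM final), NPC 8-point (0.59 nM–46 µM final); confirmatory at 11-point dilutions.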

| Compound | Potency | activity change, negative = cytotoxicity |
| --- | --- | --- |
| CCC(C)(C)C(=O)O[C@H]1C[C@@H](C)C=C2C=C[C@H](C)[C@H](CC[C@@H]3C[C@@H](O)CC(=O)O3)[C@H]21 | 16.5 µM (active) | – |
| O=C(c1cc(Cc2n[nH]c(=O)c3ccccc23)ccc1F)N1CCN(C(=O)C2CC2)CC1 | – | -83.1% (inactive) |
| Cn1cnc([N+](=O)[O-])c1Sc1ncnc2nc[nH]c12 | 1.34 µM (active) | – |
| CCC(C)n1ncn(-c2ccc(N3CCN(c4ccc(OC[C@H]5CO[C@](Cn6cncn6)(c6ccc(Cl)cc6Cl)O5)cc4)CC3)cc2)c1=O (some centres not stated) | 3.29 µM (active) | – |
| O=C(NOC[C@H](O)CO)c1ccc(F)c(F)c1Nc1ccc(I)cc1F | – | 6.9% (inactive) |
| COc1cc(Nc2ncc3c(n2)-c2ccc(Cl)cc2C(c2c(F)cccc2OC)=NC3)ccc1C(=O)O | 0.147 µM (active) | – |
| C[C@]1(c2nc3c(C(N)=O)cccc3[nH]2)CCCN1 | 18.5 µM (active) | – |
| COc1ccc(-c2ccc3c(N4CCOC[C@H]4C)nc(N4CCOC[C@H]4C)nc3n2)cc1CO | 0.208 µM (active) | – |
| CCN(CC)CCCC(C)Nc1ccnc2cc(Cl)ccc12 (configuration not stated) | – | -15.1% (inactive) |
| CS(=O)(=O)c1ccc(C(=O)Nc2ccc(Cl)c(-c3ccccn3)c2)c(Cl)c1 | 4.65 µM (active) | – |
| Cc1c(CN2CCN(C(=O)C(C)C)CC2)sc2c(N3CCOCC3)nc(-c3cnc(N)nc3)nc12 | 0.737 µM (active) | – |
| Cc1cn[nH]c1 | – | 7.26% (inactive) |
| Cc1c(C)c2c(c(C)c1O)CCC(C)(COc1ccc(CC3SC(=O)NC3=O)cc1)O2 (configuration not stated) | – | -1.74% (inactive) |
| CN(C)c1ccc(C2Nc3ccc4ccccc4c3C3=C2C(=O)CC(C)(C)C3)cc1Br (configuration not stated) | 15.1 µM (active) | – |
| Cn1cnc2c(F)c(Nc3ccc(Br)cc3Cl)c(C(=O)NOCCO)cc21 | – | 3.76% (inactive) |
| COCC(=O)NCC=Cc1ccc2ncnc(Nc3ccc(Oc4ccc(C)nc4)c(C)c3)c2c1 | 26.9 µM (active) | – |
| CCCS(=O)(=O)Nc1ccc(F)c(C(=O)c2c[nH]c3ncc(-c4ccc(Cl)cc4)cc23)c1F | 18.5 µM (active) | – |
| NC(=O)c1ccc(I)c([N+](=O)[O-])c1 | 39 µM (active) | – |
| CCOc1cc(N2CCC(O)CC2)ccc1Nc1ncc2c(n1)N(C)c1ccccc1C(=O)N2C | 0.928 µM (active) | – |
| COc1cc2nccc(Oc3ccc(NC(=O)NC4CC4)c(Cl)c3)c2cc1C(N)=O | 14.7 µM (active) | – |
| Nc1nc2[nH]cc(CCc3ccc(C(=O)N[C@@H](CCC(=O)O)C(=O)O)cc3)c2c(=O)[nH]1 | 0.465 µM (active) | – |
| Oc1cccc(-c2nc(N3CCOCC3)c3oc4ncccc4c3n2)c1 | 0.427 µM (active) | – |
| Nc1nc2ccc(OC(F)(F)F)cc2s1 | – | -14.3% (inactive) |
| Nc1nc2c(ncn2COCCO)c(=O)[nH]1 | – | -20.4% (inactive) |
